Experimental data published in PubChem BioAssay (EPA / NIEHS).
Records with an inconclusive call do not appear. Activity calls are given as the source filed them. How the source made its calls: active means hit-call score of the fitted dose curve at least 0.9, where 1 is the maximum; inconclusive means response in the unintended direction; inactive means score below 0.9.

biological target: Hepatocyte nuclear factor 4-alpha (Homo sapiens) (UniProt P41235); test: ATG_HNF4a_TRANS: Attagene TRANS-FACTORIAL HepG2 Assay for human Hepatocyte Nuclear Factor 4 alpha (HNF4a) (AID 2282982); conditions: HepG2 HNF4a transactivation reporter, mRNA readout
Method: ATG_TRANS is a cell-based, multiplexed-readout assay that uses HepG2, a human liver cell line, with measurements taken at 24 hours after chemical dosing in a 24-well plate.ATG_HNF4a_TRANS is one of 30 assay component(s) measured or calculated from the ATG_TRANS assay. It is designed to make measurements of mRNA induction, a form of inducible reporter, as detected with fluorescence intensity signals by Reverse transcription polymerase chain reaction (RT-PCR) and Capillary electrophoresis technology.Data from the assay component ATG_HNF4a_TRANS was analyzed into 1 assay endpoint. This assay endpoint, ATG_HNF4a_TRANS, was analyzed in the positive analysis fitting direction relative to DMSO as the negative control and baseline of activity. Using a type of inducible reporter, measures of mRNA for gain-of-signal activity can be used to understand the reporter gene at the transcription factor-level as they relate to the gene HNF4A. Furthermore, this assay endpoint can be referred to as a primary readout, because this assay has produced multiple assay endpoints where this one serves a reporter gene function. To generalize the intended target to other relatable targets, this assay endpoint is annotated to the nuclear receptor intended target family, where the subfamily is orphan.
Human liver HepG2 cells are transiently transfected with multiple reporter transcription units (MRTUs) in 6-well plates using FuGene 6 reagent (Roche; 3 ml FuGene/1 mg DNA). The MRTU constructs are regulated by a cis-regulating element (promoter). […] A major difference between the CIS and TRANS system is that in CIS activities of endogenous TFs are measured, whereas the TRANS assay evaluates changes in activities of exogenous, chimeric NR-Gal4 proteins. […] At the end of 24 hour incubation, total RNA was isolated using TriZol reagent (Invitrogen). The isolated RNA is then reverse-transcribed using oligo(dT) primer and Mo-MLV reverse transcriptase (Invitrogen) with DNAse I (Ambion) treatment for 30 min. The one-tenth of the produced cDNA was amplified by PCR using Taq DNA polymerase (Invitrogen) and two reporter sequence-specific primers. The PCR products were fluorescently labeled by primer extension with 6-arboxyfluorescein (6-FAM) 5'-labeled reporter sequence-specific primer (2 min at 95 C, 20 s at 68 C and 10 min at 72 C) and these products were digested with 5U of HpaI (New England Biolabs) for 2h at 37 C. The fragments were purified using Qiaquick PCR columns (Qiagen), analyzed on an ABI 3130xL genetic analyzer (Applied Biosystems) with peak positions identified by using a set of X-rhodamine (ROX)-labeled MapMarker1000 molecular weight standards (BioVentures). The raw capillary electrophoresis data was processed using Attagraph software (Attagene).

Hepatocyte nuclear factor 4-alpha (Homo sapiens), sequence (P41235 whole entry, looked up): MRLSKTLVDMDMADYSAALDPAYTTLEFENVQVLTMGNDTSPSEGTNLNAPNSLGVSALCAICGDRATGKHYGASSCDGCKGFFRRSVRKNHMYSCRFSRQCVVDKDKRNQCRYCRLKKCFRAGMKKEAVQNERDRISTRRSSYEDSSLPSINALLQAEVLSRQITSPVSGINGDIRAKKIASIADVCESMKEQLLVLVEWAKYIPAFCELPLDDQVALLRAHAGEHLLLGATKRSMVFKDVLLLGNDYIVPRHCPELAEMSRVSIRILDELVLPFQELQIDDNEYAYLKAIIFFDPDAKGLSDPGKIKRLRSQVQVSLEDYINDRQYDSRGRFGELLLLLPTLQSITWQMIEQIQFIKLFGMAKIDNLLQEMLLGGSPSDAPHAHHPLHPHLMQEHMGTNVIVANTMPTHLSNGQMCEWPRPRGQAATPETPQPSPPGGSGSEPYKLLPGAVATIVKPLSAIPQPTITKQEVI

Compound | outcome | AC50
N#CC1(N)CCCCC1 | inactive | –
CCCCNS(=O)(=O)c1ccccc1 | inactive | –
CC(=O)OC1CCCCC1 | inactive | –
C=CC(=O)OCC(C)OCC(C)OCC(C)OC(=O)C=C (stereo not given) | inactive | –
N#Cc1ccc(C2CCCc3cncn32)cc1 (stereo not given) | inactive | –
CCC(C)c1ccccc1 (stereo not given) | inactive | –
CC(C)CC(=O)OCc1ccccc1 | inactive | –
CCCCC1C(=O)N(c2ccccc2)N(c2ccccc2)C1=O | inactive | –
O=c1c(O)c(-c2ccc(O)cc2O)oc2cc(O)cc(O)c12 | inactive | –
CN(C)Cc1cc(CN(C)C)c(O)c(CN(C)C)c1 | inactive | –
CC(C)CCCCCOC(=O)CS | inactive | –
COC(=O)CC(C)CCC=C(C)C (stereo not given) | inactive | –
Cc1noc(NS(=O)(=O)c2ccc(N)cc2)c1C | inactive | –
CC/C=C\CCOC(=O)c1ccccc1O | inactive | –
CCCCCCCCCCCCC | inactive | –
COc1ccc(C(=O)/C(Br)=C\C(=O)O)cc1 | inactive | –
C=CCCCCCCCCO | inactive | –
COc1cc(O)c(C(=O)c2ccccc2)cc1S(=O)(=O)O | inactive | –
C=Cc1ccc(OC(C)=O)cc1 | inactive | –
C1CCSC1 | inactive | –

Compound | outcome | AC50
CCCCOCCOC(=O)COc1ccc(Cl)cc1Cl | inactive | –
Cc1ccc(S(=O)(=O)N=C=O)cc1 | inactive | –
CCOC(=O)C1=NN(c2ccc(Cl)cc2Cl)C(C)(C(=O)OCC)C1 (stereo not given) | inactive | –
O=C(Nc1ccccc1)c1cc(Cl)ccc1O | inactive | –
CC1=CCC(C(C)C)C=C1 (stereo not given) | inactive | –
Cn1ccnc1 | inactive | –
CC1(C)C(=O)N(CO)C(=O)N1CO | inactive | –
CC=CC(=O)OCC(C)C | inactive | –
O=S(=O)(O)c1ccc(N=Nc2c(O)ccc3ccccc23)cc1 | inactive | –
CCOc1ccc(NC(N)=O)cc1 | inactive | –
CCCCCC[C@@H](O)C/C=C\CCCCCCCC(=O)OCC(O)CO (stereo not given in full) | inactive | –
CCCCCCO | inactive | –
N=C1C=CC(=C(c2ccc(N)cc2)c2ccc(N)cc2)C=C1 | – | 129 µM (active)
Clc1cccnc1 | inactive | –
CCCCCCCOC(=O)c1ccc(O)cc1 | inactive | –
Cc1c(C(=O)c2c[nH]n(C)c2=O)ccc(S(C)(=O)=O)c1C1=NOCC1 | inactive | –
CCCCCCCCCCCC(C)=O | inactive | –
O=C(Oc1ccccc1)c1ccccc1C(=O)Oc1ccccc1 | inactive | –
C=C(C)C1CC=C(C)C(OC(C)=O)C1 (stereo not given) | inactive | –
CCCCC(=O)O | inactive | –
